Data taken from the supplement of paper PMC4166925.
± gives the standard deviation of the averaged measurements. Whole data set: some 33,000 sequences, median “E-score (dimensionless, -0.5 to 0.5)” near -0.046, cut for the highest 2% near 0.36. The sample as a whole holds a higher share of the highest values than the screen did.

test system: T1, SpTbr T-box DNA-binding domain (GST fusion); test: PBM E-score of 8-mer (E-score (dimensionless, -0.5 to 0.5)); Tbr is Tbrain of the sea star Patiria miniata (Pm) or the sea urchin Strongylocentrotus purpuratus (Sp); higher = stronger binding preference; conditions: the construct has about 5 more residues each side
T1 sequence: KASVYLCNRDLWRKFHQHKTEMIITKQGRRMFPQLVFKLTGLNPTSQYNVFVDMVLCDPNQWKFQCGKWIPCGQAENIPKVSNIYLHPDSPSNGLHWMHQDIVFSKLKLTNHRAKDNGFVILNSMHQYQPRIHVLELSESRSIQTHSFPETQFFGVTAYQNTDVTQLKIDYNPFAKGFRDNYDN
Outline: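 Expression of GST-fused Tbr T-box DNA-binding domains, each holding the full T-box plus roughly five flanking residues, was carried out in BL21 E. coli at 20 °C, with purification by glutathione affinity chromatography. Universal Agilent arrays made double-stranded by primer extension were incubated with the protein at 200 nM in PBS (pH 7.5), then scanned and quantified. All ungapped 8-mers were scored from probe intensities, and each received an enrichment E-score from the Universal PBM Analysis Suite, averaged over duplicate arrays.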

Row | Sequence | PBM E-score of 8-mer
1 | GAACACTA | 0.013 ± 0.018
2 | TAACTACA | 0.0924 ± 0.085
3 | CTTCCAGA | -0.22 ± 0.011
4 | CGTGCGAA | 0.4443 ± 0.0016
5 | AGAAGGTG | 0.386 ± 0.015
6 | AGCGTGAT | 0.28 ± 0.022
7 | GTGCGAAA | 0.4765 ± 0.0018
8 | CAGGGATC | -0.17 ± 0.046
9 | GTCTCACA | 0.382 ± 0.0069
10 | CAGCAACC | -0.109 ± 0.025
11 | ATCTCGGA | -0.276 ± 0.03
12 | ACGTGTGC | 0.253 ± 0.017
13 | AGGCGGTG | -0.0537 ± 0.076
14 | GATTTTGA | -0.0555 ± 0.0057
15 | CGTCACAG | 0.232 ± 0.0032
16 | GTCACCCA | 0.203 ± 0.0083
17 | GGTGACCA | 0.075 ± 0.05
18 | ATTAAGAA | -0.254 ± 0.043
19 | CACACTTC | 0.4456 ± 0.0039
20 | CACACAAG | 0.179 ± 0.038
21 | CAGTGTGA | 0.393 ± 0.0076
22 | GCACTTAC | 0.208 ± 0.017
23 | ATTTCGCC | -0.0532 ± 0.044
24 | TGTGCTAA | 0.26 ± 0.011
25 | GAGGTGCC | 0.379 ± 0.019

Row | Sequence | PBM E-score of 8-mer
26 | GAGATGGC | -0.0157 ± 0.0073
27 | CCTTCACA | 0.404 ± 0.0071
28 | GTGCCAAA | 0.403 ± 0.0099
29 | ACGTCGAC | 0.0807 ± 0.016
30 | GCTGCCAA | 0.0847 ± 0.029
31 | AGGTCGAC | -0.00677 ± 0.036
32 | AAGTGTAG | 0.144 ± 0.0052
33 | AACCTAGC | -0.0309 ± 0.0034
34 | AACACCTC | 0.481 ± 0.0063
35 | AAGCGTTG | 0.192 ± 0.056
36 | CCGACACA | 0.36 ± 0.022
37 | AAGTGTCG | 0.425
38 | GATTCAGA | -0.233 ± 0.061
39 | AAACCTGA | -0.00426 ± 0.071
40 | CTGTGAGA | 0.292 ± 0.0058
41 | AACCTTGG | -0.0793 ± 0.032
42 | CAGGTGGC | 0.323 ± 0.0069
43 | ACTGACAA | 0.165 ± 0.0096
44 | GCCGACCC | -0.201 ± 0.12
45 | GATACCCC | -0.273 ± 0.041
46 | AATGGCTA | -0.134 ± 0.02
47 | ATGTGACC | 0.169 ± 0.046
48 | AAACGTGG | 0.144 ± 0.0096
49 | AACAATGC | -0.018 ± 0.0069
50 | CCACCTTA | 0.213 ± 0.01

Row | Sequence | PBM E-score of 8-mer
51 | ATATTAAA | -0.0775 ± 0.025
52 | CACAATCC | 0.0504 ± 0.056
53 | AGTGTGGA | 0.373 ± 0.035
54 | AGGTGTTG | 0.482 ± 0.0055
55 | CCCAATGA | -0.198 ± 0.013
56 | AGTGAGAG | 0.3 ± 0.0092
57 | CCACCTGC | 0.269 ± 0.0095
58 | ACACATAG | 0.306 ± 0.018
59 | AGCCCCCT | -0.356 ± 0.013
60 | ACCTGCCT | 0.00297 ± 0.084
61 | AGTGGGGG | -0.0909 ± 0.05
62 | CGACTGCA | -0.155 ± 0.0016
63 | ACGCACCG | 0.0314 ± 0.086
64 | AGCATAAT | -0.177 ± 0.0018
65 | GGGTGCTA | 0.397 ± 0.0085
66 | AATAGCAT | -0.0159 ± 0.004
67 | GACCTGCC | 0.0636 ± 0.012
68 | AACGTGCG | 0.32 ± 0.0051
69 | AAAGGTAC | -0.0923 ± 0.05
70 | CCTATTCG | -0.116 ± 0.11
71 | AAAGGTGC | 0.414 ± 0.01
72 | AGGTCTTA | -0.0667 ± 0.12
73 | CAAGTTCG | 0.0356 ± 0.0073
74 | GATGCCTA | -0.279 ± 0.11
75 | CCGTGAAC | 0.353 ± 0.0099

Row | Sequence | PBM E-score of 8-mer
76 | CTTGACCC | -0.308 ± 0.038
77 | GGAGAACC | 0.0265 ± 0.00056
78 | AGTAGGTG | 0.3972 ± 0.0024
79 | GCACCTTA | 0.404 ± 0.026
80 | GATTCACA | 0.392 ± 0.0093
81 | CAGAATGC | 0.0116 ± 0.023
82 | CTTCCTCC | -0.204 ± 0.065
83 | GTCAACAC | 0.434 ± 0.0065
84 | CCAGCACC | 0.216 ± 0.04
85 | GCTAGAAC | 0.0971 ± 0.024
86 | CACAGACC | -0.0948 ± 0.053
87 | AACACATC | 0.375 ± 0.012
88 | CACCTGTA | 0.331 ± 0.036
89 | AATAGGTA | -0.0758 ± 0.075
90 | AGGCGTGC | 0.236 ± 0.052
91 | GAGGTGGA | 0.06436 ± 0.00017
92 | CTGTCAAC | 0.35 ± 0.023
93 | CCATGGAG | -0.231 ± 0.015
94 | AACACATG | 0.336 ± 0.046
95 | ACTCGTAC | -0.0977 ± 0.07
96 | TTGCGAAA | 0.33 ± 0.038
97 | ATTCACAA | 0.299 ± 0.061
98 | CTTTCAGC | -0.162 ± 0.032
99 | AACCTTAA | -0.218 ± 0.046
100 | ACACCCTA | 0.371 ± 0.01

Row | Sequence | PBM E-score of 8-mer
101 | AAGGTGCA | 0.35 ± 0.01
102 | CCGACCTC | -0.148 ± 0.046
103 | TATCTCAA | -0.0883 ± 0.013
104 | GAGTGCGA | 0.411 ± 0.021
105 | GGACACCC | 0.185 ± 0.023
106 | GGTGAGGA | 0.384 ± 0.0073
107 | AGTGAGAA | 0.422 ± 0.014
108 | AAATGTGG | 0.114 ± 0.01
109 | ACACTTTA | 0.324 ± 0.043
110 | CAGAGCTC | -0.265 ± 0.01
111 | AAGACCTC | 0.00991 ± 0.032
112 | GGCAACAA | 0.13 ± 0.019
113 | AGTCACGG | -0.193 ± 0.0098
114 | AAACACCC | 0.1718 ± 0.0003
115 | AGCGAACA | 0.078 ± 0.037
116 | AGTTAACG | 0.127 ± 0.006
117 | CCAGCGGA | -0.0913 ± 0.043
118 | AGAGAGAG | 0.0384 ± 0.024
119 | ATCGTCAA | 0.158 ± 0.0046
120 | GGTGTTTA | 0.386 ± 0.015
121 | ATCCCAGA | -0.0492 ± 0.043
122 | AGCACTGA | 0.0628 ± 0.0091
123 | AGATATTC | -0.243 ± 0.033
124 | CGATGTCA | 0.1339 ± 0.00055
125 | CTCAGCAC | 0.171 ± 0.0069

Row | Sequence | PBM E-score of 8-mer
126 | CGCTGTAC | -0.164 ± 0.046
127 | GTGAGAAC | 0.4469 ± 0.0042
128 | AGCACCCC | 0.27 ± 0.036
129 | TATGCGAA | 0.131 ± 0.068
130 | ATGGTGTG | 0.39 ± 0.023
131 | GGCTAACA | 0.235 ± 0.024
132 | CAGTAACC | 0.048 ± 0.029
133 | CCCTCACG | 0.153 ± 0.063
134 | ACACCTCC | 0.4854 ± 0.0043
135 | GAATAGCA | 0.189 ± 0.0036
136 | ACGGTGTA | 0.137 ± 0.026
137 | ACTCGCGA | 0.3822 ± 0.0018
138 | ATGTGATA | 0.254 ± 0.024
139 | CTTTTCGA | -0.087 ± 0.018
140 | CCAACACA | 0.299 ± 0.017
141 | CTCCAAGA | -0.0401 ± 0.032
142 | CATAGAGA | -0.161 ± 0.012
143 | AACTGTTG | 0.241 ± 0.017
144 | AGCAAAGC | -0.0455 ± 0.048
145 | CGTTTGGA | -0.0006 ± 0.068
146 | CTTTCACC | 0.0179 ± 0.03
147 | GGTGACTA | 0.196 ± 0.039
148 | CCACTTCA | 0.108 ± 0.019
149 | ACAGAGAC | -0.0676 ± 0.02
150 | TGTCAAAA | 0.289 ± 0.021

Row | Sequence | PBM E-score of 8-mer
151 | CAAGTGTA | 0.249 ± 0.051
152 | TAGTGCAA | 0.247 ± 0.024
153 | AGTGTGTC | 0.234 ± 0.06
154 | GTGTTAGA | 0.384 ± 0.0066
155 | CGAGGTTA | 0.0218 ± 0.011
156 | GACTTATA | 0.0117 ± 0.031
157 | ACTGTGAA | 0.413 ± 0.0064
158 | GCCACGGC | -0.0294 ± 0.015
159 | GACCTTAA | -0.188 ± 0.0048
160 | AGTGGCAG | 0.171 ± 0.033
161 | AGCACTTC | 0.3006 ± 0.0019
162 | CCACTTCC | 0.072 ± 0.0026
163 | ACGCCTCT | 0.30412 ± 0.00015
164 | AAAAGTGG | 0.118 ± 0.11
165 | CTTTGCAA | 0.0361 ± 0.021
166 | CGCTTGAC | 0.136 ± 0.0033
167 | CCACCAGG | -0.177 ± 0.03
168 | CCCAACTA | -0.164 ± 0.083
169 | CTCACCGC | 0.0406 ± 0.0049
170 | CCTAACAG | 0.0988 ± 0.11
171 | CAGTGTTA | 0.31 ± 0.028
172 | CTGTGGTC | -0.0438 ± 0.0053
